Eight compounds from PubChem BioAssay (EPA / NIEHS) can be followed below.

A short description of assay [1]: CCTE_Harrill_HTTr_Viability_DMEM_6hr: (Pilot) CCTE's 6-hour Cell Viability Assessment for the High-Throughput Transcriptomics (HTTr) Platform, in MCF-7 cells cultured in DMEM + 10% fetal bovine serum, Harrill Lab (AID 2283973). In short, it runs like this: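 MCF-7 cells in DMEM + 10% FBS, eight-point dilution series, 6 h exposure. Membrane integrity by propidium iodide exclusion with high-content imaging; bidirectional fit versus DMSO.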

A short description of assay [2]: CCTE_Harrill_HTTr_Viability_DMEM_12hr: (Pilot) CCTE's 12-hour Cell Viability Assessment for the High-Throughput Transcriptomics (HTTr) Platform, in MCF-7 cells cultured in DMEM + 10% fetal bovine serum, Harrill Lab (AID 2283974). The gist of the method:
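MCF-7 cells in DMEM + 10% FBS exposed 12 h to an eight-point dilution series; membrane integrity scored by propidium iodide exclusion with high-content imaging, bidirectional fitting versus DMSO.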

Assay [3] in a line: CCTE_Harrill_HTTr_Viability_DMEM_24hr: (Pilot) CCTE's 24-hour Cell Viability Assessment for the High-Throughput Transcriptomics (HTTr) Platform, in MCF-7 cells cultured in DMEM + 10% fetal bovine serum, Harrill Lab (AID 2283975). The gist of the method: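 MCF-7 cells in DMEM with 10% FBS exposed for 24 hours to an eight-point dilution series. Membrane integrity by propidium iodide exclusion with high content imaging; bidirectional fit against DMSO.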

Assay [4] can be described thus: CCTE_Harrill_HTTr_Viability_PRF_DMEM_6hr: (Pilot) CCTE's 6-hour Cell Viability Assessment for the High-Throughput Transcriptomics (HTTr) Platform, in MCF-7 cells cultured phenol red-free DMEM + 10% charcoal-stripped fetal bovine serum, Harrill Lab (AID 2283976). The gist of the method: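 MCF-7 cells in phenol red-free DMEM with 10% charcoal-stripped FBS exposed 6 hours to an eight-point dilution series. Propidium iodide exclusion imaged; curves fitted bidirectionally against DMSO.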

Assay [5] can be described thus: CCTE_Harrill_HTTr_Viability_PRF_DMEM_12hr: (Pilot) CCTE's 12-hour Cell Viability Assessment for the High-Throughput Transcriptomics (HTTr) Platform, in MCF-7 cells cultured in phenol red-free DMEM + 10% charcoal-stripped fetal bovine serum, Harrill Lab (AID 2283977). The gist of the method:
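MCF-7 cells in phenol red-free DMEM with 10% charcoal-stripped FBS exposed 12 hours to an eight-point dilution series. Viability assessed by high-content imaging of propidium iodide exclusion; bidirectional fit versus DMSO.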

The nature of assay [6]: CCTE_Harrill_HTTr_Viability_PRF_DMEM_24hr: (Pilot) CCTE's 24-hour Cell Viability Assessment for the High-Throughput Transcriptomics (HTTr) Platform, in MCF-7 cells cultured in phenol red-free DMEM + 10% charcoal-stripped fetal bovine serum, Harrill Lab (AID 2283980). The gist of the method:
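MCF-7 cells in phenol red-free DMEM with 10% charcoal-stripped FBS, eight-point dilution series, 24 h exposure. Membrane integrity by propidium iodide exclusion with high content imaging; bidirectional fit vs DMSO.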

Assay [7] can be described thus: CCTE_Harrill_HTTr_Apoptosis_DMEM_6hr: (Pilot) CCTE's 6-hour Apoptosis Assessment for the High-Throughput Transcriptomics (HTTr) Platform, in MCF-7 cells cultured in DMEM + 10% fetal bovine serum, Harrill Lab (AID 2283981). In short, it runs like this:
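Caspase-3/7 activation read by high content imaging with CellEvent Caspase 3/7 Green in MCF-7 cells (DMEM + 10% FBS), 6 h after dosing; eight-point dilution series. Bidirectional fitting relative to DMSO baseline.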

Assay [8] is described as follows: CCTE_Harrill_HTTr_Apoptosis_DMEM_12hr: (Pilot) CCTE's 12-hour Apoptosis Assessment for the High-Throughput Transcriptomics (HTTr) Platform, in MCF-7 cells cultured in DMEM + 10% fetal bovine serum, Harrill Lab (AID 2283982). In short, it runs like this:
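MCF-7 cells in DMEM + 10% FBS, exposed 12 h to an eight-point dilution series; caspase-3/7 activation imaged with CellEvent Green. Bidirectional fit versus DMSO.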

Assay [9] is described as follows: CCTE_Harrill_HTTr_Apoptosis_DMEM_24hr: (Pilot) CCTE's 24-hour Apoptosis Assessment for the High-Throughput Transcriptomics (HTTr) Platform, in MCF-7 cells cultured in DMEM + 10% fetal bovine serum, Harrill Lab (AID 2283983). The gist of the method:
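MCF-7 cells in DMEM + 10% FBS, eight-point dilution series, 24 h exposure. Caspase-3/7 activation imaged by high-content imaging with CellEvent Caspase 3/7 Green. Bidirectional curve fitting against DMSO baseline.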

Assay [10] in a line: CCTE_Harrill_HTTr_Apoptosis_PRF_DMEM_6hr: (Pilot) CCTE's 6-hour Apoptosis Assessment for the High-Throughput Transcriptomics (HTTr) Platform, in MCF-7 cells cultured phenol red-free DMEM + 10% charcoal-stripped fetal bovine serum, Harrill Lab (AID 2283984). In short, it runs like this:
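MCF-7 cells in phenol red-free DMEM + 10% charcoal-stripped FBS, eight-point dilution series, 6 h exposure. Caspase-3/7 activation imaged by high-content imaging with CellEvent Caspase 3/7 Green; bidirectional fit versus DMSO baseline.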

Assay [11] concerns the target Thyroid hormone receptor alpha (Rattus norvegicus) + Thyroid hormone receptor beta (Rattus norvegicus) (UniProt P18113+P63059). Kind of assay: TOX21_TR_LUC_GH3_Antagonist_Followup: Tox21 GH3 Thyroid Hormone Receptor Antagonism Luciferase Follow-Up Assay (AID 2283942; active = hit-call score of the fitted dose curve at least 0.9, where 1 is the maximum). In short, it runs like this:
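Antagonist mode: GH3 cells seeded 1,500/well, compounds at 15 concentrations (92 uM to 5nM final) plus T3 at 1.0 nM final, 24 h at 37C. Luciferase read with ONE-Glo after 30 min at room temperature.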

In another assay the target is THRA (gene 7067) (UniProt P10827). Kind of assay: TOX21_TRA_COA_Antagonist_Followup_ratio: Tox21 Thyroid Hormone Receptor alpha Antagonism through Coactivator Recruitment Follow-Up Assay, Ratio (AID 2283953; active = hit-call score of the fitted dose curve at least 0.9, where 1 is the maximum). The gist of the method: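 520:495 nm emission ratio (excitation 340 nm) reports fluorescein-SRC-2 peptide recruitment to GST-TRα LBD by TR-FRET with Tb anti-GST antibody. Values were normalized to DMSO (0%) and T3 control wells (100%); loss of signal indicated antagonism.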

Assay [12] has as its target THRB (gene 7068) (UniProt P10828). Kind of assay: TOX21_TRB_BLA_Antagonist_Followup_ratio: Tox21 Thyroid Hormone Receptor beta Antagonism Beta-lactamase (BLA) Follow-Up Assay, Ratio (AID 2283958; active = hit-call score of the fitted dose curve at least 0.9, where 1 is the maximum). The gist of the method:
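HEK293T TRb-bla (GAL4 DBD + hTRβ LBD), 2% cs-FBS phenol red-free DMEM, 5 h attach; cpds 11-pt triplicate, 18 h 37C; CCF4-AM 2 h RT; 460/530 ratio vs DMSO; CellTiter-Glo viability same wells.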

Assay [13] is described as follows: TOX21_TRB_BLA_Antagonist_Followup_viability: Viability Assessment in the Tox21 Thyroid Hormone Receptor beta Antagonism Beta-lactamase (BLA) Follow-Up Assay (AID 2283961; active = hit-call score of the fitted dose curve at least 0.9, where 1 is the maximum). In short, it runs like this: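 TRβ-bla HEK293T (human TRβ LBD fused to GAL4 DBD), 3,000 cells/well, 2% charcoal-stripped FBS, phenol red-free medium; 18 h compound exposure, 37C; CellTiter-Glo 30 min RT; luminescence, loss-of-signal readout.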

In assay [14] the target is THRB (gene 7068) (UniProt P10828). Kind of assay: TOX21_TRB_COA_Antagonist_Followup_ratio: Tox21 Thyroid Hormone Receptor beta Antagonism through Coactivator Recruitment Follow-Up Assay, Ratio (AID 2283967; active = hit-call score of the fitted dose curve at least 0.9, where 1 is the maximum). The gist of the method: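 Cell-free TR-FRET: GST-TRb LBD (5.0 nM) with fluorescein-SRC-2 peptide (200 nM) and Tb anti-GST antibody (2 nM), 0.10% BSA. 520:495 nm emission ratio normalized to DMSO (0%) and T3 (100%).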

The target of assay [15] is Retinoic acid receptor RXR-alpha (Homo sapiens) (UniProt P19793). The assay can be described thus: TOX21_TR_RXR_BLA_Antagonist_Followup_ratio: Tox21 Thyroid Hormone Receptor beta Retinoid X Receptor alpha (RXRa) Antagonism Beta-lactamase (BLA) Follow-Up Assay, Ratio (AID 2283972; active = hit-call score of the fitted dose curve at least 0.9, where 1 is the maximum). The gist of the method: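 HEK293T RXRa-bla, 2% charcoal-stripped FBS medium, 16 h compound exposure at 37C, qHTS 11 conc x3. CCF4 FRET ratio ch2/ch1 (460:530), DMSO = baseline, loss-of-signal fit.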

A short description of assay [16]: TOX21_TR_RXR_BLA_Antagonist_Followup_viability: Viability Assessment in the Tox21 Thyroid Hormone Receptor beta Retinoid X Receptor alpha (RXRa) Antagonism Beta-lactamase (BLA) Follow-Up Assay (AID 2283979; active = hit-call score of the fitted dose curve at least 0.9, where 1 is the maximum). The gist of the method: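 RXRa-bla HEK293T cells (2,500/well, phenol red-free DMEM, 2% charcoal-stripped FBS) were attached 5 h, then exposed to compounds at 11 concentrations in triplicate for 16 h at 37C. Viability measured by CellTiter-Glo ATP luminescence, bidirectional fitting versus DMSO.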

A further assay has as its target PGR (gene 5241) (UniProt P06401). Kind of assay: TOX21_PR_LUC_Followup_Antagonist: Tox21 HEK293 Progesterone Receptor (PR) Antagonism Luciferase Follow-Up Assay (AID 2283938; active = hit-call score of the fitted dose curve at least 0.9, where 1 is the maximum;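 also: curve fitted upward as signal gain over DMSO baseline despite antagonist label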). In short, it runs like this:
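Cells are grown 5 days in charcoal-stripped-FBS assay medium, plated, left 5 h, then dosed with compound and incubated 16 h. ONE-Glo reagent is added and luminescence read after 30 min.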

A short description of assay [17]: TOX21_PR_LUC_Followup_Agonist_viability: Viability Assessment in the Tox21 HEK293 Progesterone Receptor (PR) Agonism Luciferase Follow-Up Assay (AID 2283941; active = hit-call score of the fitted dose curve at least 0.9, where 1 is the maximum;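 also: loss of signal means cytotoxicity so actives lower viability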). The gist of the method: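 Cells were kept 5 days in charcoal-stripped serum medium before plating HEK293-PR-A-luc at 3,000 cells/well. After 5 h they received DMSO-dissolved compound and incubated 16 h at 37C. Viability was taken from CellTiter-Glo ATP luminescence.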

The nature of assay [18]: TOX21_PR_LUC_Followup_Antagonist_viability: Viability Assessment in the Tox21 HEK293 Progesterone Receptor (PR) Antagonism Luciferase Follow-Up Assay (AID 2283940; active = hit-call score of the fitted dose curve at least 0.9, where 1 is the maximum). In short, it runs like this: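 Multiplexed viability counter-screen: after 5 days in charcoal-stripped-FBS medium, HEK293-PR-A-luc cells are plated, pinned with DMSO-dissolved compounds for 16 h at 37C, and ATP content is quantified luminescently via CellTiter-Glo.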

Structures are written as SMILES. Records with an inconclusive call do not appear. Activity calls are given as the source filed them. The calls were made as follows, unless noted: active = hit-call score of the fitted dose curve at least 0.9, where 1 is the maximum; inactive = score below 0.9.

Chain of PGR (gene 5241) (P06401 whole entry, looked up): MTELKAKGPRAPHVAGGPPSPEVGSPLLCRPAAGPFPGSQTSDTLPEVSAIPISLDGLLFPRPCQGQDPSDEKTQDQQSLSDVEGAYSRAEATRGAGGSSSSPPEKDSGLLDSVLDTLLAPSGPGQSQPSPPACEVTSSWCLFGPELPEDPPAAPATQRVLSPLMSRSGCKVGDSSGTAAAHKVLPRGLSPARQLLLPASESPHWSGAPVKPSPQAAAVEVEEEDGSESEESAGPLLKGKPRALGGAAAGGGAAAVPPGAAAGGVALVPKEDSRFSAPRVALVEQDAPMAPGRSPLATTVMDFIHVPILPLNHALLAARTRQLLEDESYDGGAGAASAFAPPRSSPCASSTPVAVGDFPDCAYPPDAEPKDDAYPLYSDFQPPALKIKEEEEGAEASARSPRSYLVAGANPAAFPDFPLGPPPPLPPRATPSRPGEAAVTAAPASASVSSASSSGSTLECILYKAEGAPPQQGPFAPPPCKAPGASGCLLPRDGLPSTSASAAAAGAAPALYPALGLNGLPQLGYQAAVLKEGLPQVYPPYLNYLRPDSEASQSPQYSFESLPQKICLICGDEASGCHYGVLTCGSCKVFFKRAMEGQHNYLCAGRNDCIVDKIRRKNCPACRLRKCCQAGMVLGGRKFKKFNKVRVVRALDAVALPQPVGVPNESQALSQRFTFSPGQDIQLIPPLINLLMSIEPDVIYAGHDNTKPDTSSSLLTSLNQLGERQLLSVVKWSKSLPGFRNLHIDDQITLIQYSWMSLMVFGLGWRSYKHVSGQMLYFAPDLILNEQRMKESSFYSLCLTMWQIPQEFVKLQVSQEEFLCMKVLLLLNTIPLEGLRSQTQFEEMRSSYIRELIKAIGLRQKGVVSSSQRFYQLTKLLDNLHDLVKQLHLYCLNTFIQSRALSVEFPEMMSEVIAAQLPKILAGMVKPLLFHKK
Chain of THRB (gene 7068) (P10828 whole entry, looked up, the tested form may be a part): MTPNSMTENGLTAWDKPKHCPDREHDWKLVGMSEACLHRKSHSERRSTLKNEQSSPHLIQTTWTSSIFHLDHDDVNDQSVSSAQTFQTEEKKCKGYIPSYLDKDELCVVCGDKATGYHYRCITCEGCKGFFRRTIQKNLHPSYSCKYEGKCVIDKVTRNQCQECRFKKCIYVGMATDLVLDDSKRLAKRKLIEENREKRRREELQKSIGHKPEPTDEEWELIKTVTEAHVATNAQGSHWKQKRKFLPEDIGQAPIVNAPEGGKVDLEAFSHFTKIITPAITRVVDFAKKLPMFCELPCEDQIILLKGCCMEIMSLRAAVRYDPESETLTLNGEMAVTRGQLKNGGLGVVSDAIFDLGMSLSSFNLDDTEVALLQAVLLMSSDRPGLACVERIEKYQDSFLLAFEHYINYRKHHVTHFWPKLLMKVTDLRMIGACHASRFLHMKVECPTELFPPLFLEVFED
Chain of Retinoic acid receptor RXR-alpha (Homo sapiens) (P19793 whole entry, looked up): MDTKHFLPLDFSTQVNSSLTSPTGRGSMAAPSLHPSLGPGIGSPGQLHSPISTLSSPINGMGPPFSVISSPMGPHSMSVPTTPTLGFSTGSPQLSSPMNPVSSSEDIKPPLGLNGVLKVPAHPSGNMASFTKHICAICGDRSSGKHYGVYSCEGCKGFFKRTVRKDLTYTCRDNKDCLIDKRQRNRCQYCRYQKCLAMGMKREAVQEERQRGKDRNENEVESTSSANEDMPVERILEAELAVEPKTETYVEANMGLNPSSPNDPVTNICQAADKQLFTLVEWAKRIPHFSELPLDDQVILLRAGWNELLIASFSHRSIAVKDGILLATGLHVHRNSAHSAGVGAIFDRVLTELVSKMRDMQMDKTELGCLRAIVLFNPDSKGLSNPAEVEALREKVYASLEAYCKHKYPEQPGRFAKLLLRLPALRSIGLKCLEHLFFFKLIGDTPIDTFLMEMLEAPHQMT
Chain of THRA (gene 7067) (P10827 whole entry, looked up, the tested form may be a part): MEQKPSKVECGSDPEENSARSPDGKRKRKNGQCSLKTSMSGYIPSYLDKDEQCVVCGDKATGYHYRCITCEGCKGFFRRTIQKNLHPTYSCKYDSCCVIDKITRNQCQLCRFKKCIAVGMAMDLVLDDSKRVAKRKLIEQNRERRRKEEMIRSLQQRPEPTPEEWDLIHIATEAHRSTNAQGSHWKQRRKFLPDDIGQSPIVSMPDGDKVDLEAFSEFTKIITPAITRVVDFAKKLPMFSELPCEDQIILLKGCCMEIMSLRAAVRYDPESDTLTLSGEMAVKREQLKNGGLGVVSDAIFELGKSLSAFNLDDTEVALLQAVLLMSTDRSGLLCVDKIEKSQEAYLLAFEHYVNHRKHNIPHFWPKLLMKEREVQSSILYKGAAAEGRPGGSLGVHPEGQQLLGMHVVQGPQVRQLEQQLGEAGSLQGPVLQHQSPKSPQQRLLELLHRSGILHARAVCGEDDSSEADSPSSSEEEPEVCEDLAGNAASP

`C=CCOC(=O)C(C)(C)OC(=O)c1cc(-n2c(=O)cc(C(F)(F)F)n(C)c2=O)ccc1Cl`: the result in assay [1], in assay [2], in assay [3], in assay [4], in assay [5] and in assay [6] was inactive. Moreover, the result in assay [7], in assay [8], in assay [9] and in assay [10] was inactive.
On to `CO/N=C(/C1=NOCCO1)c1ccccc1Oc1ncnc(Oc2ccccc2Cl)c1F`, for which the AC50 in assay [11] is 16.5 µM (active); in the assay with THRB (gene 7068) [12], 54.6 µM (active); in [13], 38.3 µM (active); in [16], 52 µM (active). The outcome (with THRA (gene 7067); in the assay with THRB (gene 7068) [14]; in assay [15]) was inactive.
`CCN(CC)C(=O)C(C)Oc1cccc2ccccc12` (stereo not given): the compound was called inactive (in the assay with PGR (gene 5241); in [17]).
Take `CC1(C)CCC(=Cc2ccc(Cl)cc2)C1(O)Cn1cncn1` (stereo not given): the compound was called inactive (with PGR (gene 5241); in [18]; in assay [17]).
Turning to `CCOC(=O)C(C)OC(=O)c1cc(Oc2ccc(C(F)(F)F)cc2Cl)ccc1[N+](=O)[O-]` (stereo not given), the outcome in assay [1], in assay [2], in assay [3], in [4], in [5] and in assay [6] was inactive. Further, the outcome in [7], in [8], in assay [9] and in assay [10] was inactive.
Consider `N#Cc1c[nH]cc1-c1cccc2c1OC(F)(F)O2`, for which the AC50 with PGR (gene 5241) was 7.11 µM (active). In addition, the call in [18] and in assay [17] was inactive.
For `Cc1c(COC(=O)[C@@H]2[C@H](/C=C(\Cl)C(F)(F)F)C2(C)C)cccc1-c1ccccc1`, the outcome in assay [1], in assay [2], in assay [3], in assay [4], in assay [5] and in [6] was inactive. Further, the result in assay [7], in assay [8], in [9] and in assay [10] was inactive.
On to `CC1(C)C(C=C(Cl)Cl)C1C(=O)OC(C#N)c1cccc(Oc2ccccc2)c1` (stereo not given), for which the outcome in [1], in assay [2], in [3], in assay [4], in [5] and in assay [6] was inactive. The result in assay [7], in assay [8], in assay [9] and in [10] was inactive.

As usually defined, the AC50 is the concentration at which the activity in the assay is half-maximal.
